Records with an inconclusive call do not appear. Calls of active or inactive are those of the source. Unless noted, calls come from the whole dose curve.
What was measured:
[1] = Nuclear factor erythroid 2-related factor 2/antioxidant responsive element (Nrf2/ARE) small molecule agonists: qHTS cell viability counter screen in human keratinocytes (AID 1919968; active = well fitted curve in the direction sought with a large enough effect in the repeat runs; an effect the other way counts as inactive or inconclusive; note: nearly all actives have a fitted effect of over 55% in size; note: potency is the fitted concentration of half-maximal effect)
Summary of the method: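 KeratinoSens cells (HaCaT keratinocytes stably carrying an ARE-luciferase reporter) were seeded at 1,500 cells/well and rested 5 h at 37 C/5% CO2. They were then exposed to compounds in DMSO for 23 h. Viability was read by CellTiter-Fluor fluorescence after 1 h.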

[2] = Nuclear factor erythroid 2-related factor 2/antioxidant responsive element (Nrf2/ARE) small molecule agonists: luciferase reporter gene qHTS assay in human keratinocytes (AID 1919969); note: nearly all actives have a fitted effect of over 35% in size; note: potency is the fitted concentration of half-maximal effect
[3] = target: Gonadotropin-releasing hormone receptor (Homo sapiens) (UniProt P30968); assay: Human gonadotropin-releasing hormone receptor (GnRHR) small molecule agonists, calcium flux assay in GnRHR-HEK293 cells (AID 1920063); note: nearly all actives have a fitted effect of over 35% in size
Summary of the method: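 HEK293 cells stably expressing human GnRHR were plated 18 h at 37 °C, loaded with calcium dye 1 h at 37 °C, then given compound in agonist mode; fluorescence (Ex/Em 480/540) read kinetically for 3 min at 1 s intervals.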

[4] = target: KiSS-1 receptor (Homo sapiens) (UniProt Q969F8); assay: Human kisspeptin (KISS1R) small molecule agonists, calcium flux assay in KISS1R-HEK293 cells (AID 1920064; active = well fitted curve in the direction sought with a large enough effect in the repeat runs; an effect the other way counts as inactive or inconclusive)
Summary of the method: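 HEK293 cells stably expressing human KISS1R were plated 18 h at 37 °C, loaded with calcium dye for 1 h at 37 °C, then given compound by pin tool. Fluorescence (Ex/Em 480/540) was read kinetically for 3 min.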

[5] = G protein-coupled receptor (GPCR) small molecule agonists, calcium flux assay: HEK293 wild type cell line counter screen (AID 1920065)
Summary of the method: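 Cells were plated and cultured 18 h at 37 C/5% CO2, then loaded with calcium dye for 1 h at 37 C. Compounds in DMSO were pin-transferred in agonist mode, and fluorescence (Ex/Em 480/540) was read kinetically for 3 min at 1 s intervals.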

[6] = p53 small molecule agonists, cell-based qHTS assay with human liver microsomes (AID 1963577);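 note: p53 response element beta-lactamase reporter cells with liver microsomes plus NADPH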
Summary of the method: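 Metabolically competent format: test substances, human liver microsomes and NADPH (both 0.5 mg/mL final) incubated with p53RE-bla cells 16 h at 37 C. Beta-lactamase reporter signal then quantified by fluorescence.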

[7] = p53 small molecule agonists, cell-based qHTS assay with rat liver microsomes (AID 1963578)
Summary of the method: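 Each plate received p53RE-bla cells, then compound, then rat liver microsomes and NADPH (both 0.5 mg/mL final). Plates were held 16 h at 37 C, and beta-lactamase activity was detected with LiveBLAzer over 2 h.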

[8] = p53 small molecule agonists, cell-based qHTS assay with human liver microsomes: qHTS cell viability counter screen (AID 1963579); note: nearly all actives have a fitted effect of over 45% in size
Summary of the method: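 Tox21 library compounds, delivered from DMSO stocks, were tested on p53RE-bla cells together with 0.5 mg/mL human liver microsomes and 0.5 mg/mL NADPH (final) over 16 h at 37 C; CellTiter-Glo luminescence served as the cytotoxicity measure.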

[9] = p53 small molecule agonists, cell-based qHTS assay with rat liver microsomes: qHTS cell viability counter screen (AID 1963580); note: nearly all actives have a fitted effect of over 45% in size
Summary of the method: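 p53RE-bla HCT-116 cells (4,000/well) rested 5 h at 37 C, then given Tox21 compounds in DMSO with rat liver microsomes (0.5 mg/mL final) plus NADPH (0.5 mg/mL final) for 16 h at 37 C. Viability read by CellTiter-Glo luminescence after 30 min at room temperature.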

[10] = p53 small molecule agonists, cell-based qHTS assay: qHTS cell viability counter screen (AID 1963581); note: nearly all actives have a fitted effect of over 45% in size
Summary of the method: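 p53RE-bla HCT-116 cells were exposed to compounds for 16 h at 37 C; after the beta-lactamase FRET read in the same wells, CellTiter-Glo was added and luminescence (intracellular ATP) read after 30 min at room temperature.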

[11] = cAMP Responsive Elements (CRE) small molecule antagonists, cell-based qHTS assay (AID 1963591; active = well fitted inhibition curve with a large enough effect in the signal ratio in the repeat runs, not every such curve was filed as active; the % refers to the signal ratio)
Summary of the method: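 CRE-bla HEK293T cells were plated 18 h at 37 °C/5% CO2, pinned with compound in DMSO, then stimulated with NKH477 at 0.25 uM final for 3 h. LiveBLAzer B/G FRET substrate was added and plates incubated 2 h at room temperature.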

[12] = target: Beta-2 adrenergic receptor (Homo sapiens) (UniProt P07550); assay: Adrenergic beta2 receptor (ADRB2) small molecule antagonists, cell-based qHTS assay (AID 1963592); note: series mostly up to about 92 µM; nearly all actives have a fitted effect of over 50% in size
Summary of the method: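 Cells (CHO, stable ADRB2 overexpression) incubated 18-20hr at 37C; compounds added from DMSO; agonist mix (1nM isoproterenol, 100uM IBMX, 25uM Ro-20-1724) added; 0.5hr RT; d2-cAMP and anti-cAMP-cryptate added; 1hr RT; 665/615 nm read.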

[13] = target: Beta-2 adrenergic receptor (Homo sapiens) (UniProt P07550); assay: Adrenergic beta2 receptor (ADRB2) small molecule agonists, cell-based qHTS assay (AID 1963593);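 note: CHO cells stably overexpressing human ADRB2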
Summary of the method: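 CHO cells stably over-expressing ADRB2 were plated overnight at 37C, then dosed with compounds plus a stimulation mix containing 100uM IBMX and 25uM Ro-20-1724 for 0.5hr at room temperature. cAMP was measured by HTRF competition, 1hr.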

[14] = target: D(2) dopamine receptor (Homo sapiens) (UniProt P14416); assay: Dopamine D2 receptor (DRD2) small molecule agonists, cell-based qHTS assay (AID 1963594); note: nearly all actives have a fitted effect of over 35% in size
Summary of the method: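 HEK293 cells stably expressing DRD2 were cultured 24 h at 37 C, then given Ro20-1724 (0.1 mM final) and compounds for 10 min at room temperature. NKH477 (200nM) was then added for 30 min. cAMP was read by HTRF.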

[15] = target: D(2) dopamine receptor (Homo sapiens) (UniProt P14416); assay: Dopamine D2 receptor (DRD2) small molecule antagonists, cell-based qHTS assay (AID 1963595; active = well fitted inhibition curve with a large enough effect in the signal ratio in the repeat runs, with a control signal flat; the % refers to the signal ratio)
Summary of the method: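 Readout: HTRF cAMP, cAMP-d2 competing with cellular cAMP for anti-cAMP cryptate, read after 1 h. Cells: DRD2-HEK293. Conditions: 0.1 mM Ro20-1724, 12 nM quinpirole, 200 nM NKH477, 30 min RT.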

[16] = target: 5-hydroxytryptamine receptor 2A (Homo sapiens) (UniProt P28223); assay: 5-hydroxytryptamine receptor 2A (HTR2A) small molecule antagonists, cell-based qHTS assay (AID 1963586); note: nearly all actives have a fitted effect of over 45% in size; note: potency is the fitted concentration of half-maximal effect
Summary of the method: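 Antagonist-mode intracellular calcium assay: DOI (4 nM) added after 5 min compound pre-incubation at room temperature to dye-loaded HTR2A-CHO cells. Fluorescence followed for 3 min, sampled every second.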

[17] = target: 5-hydroxytryptamine receptor 2A (Homo sapiens) (UniProt P28223); assay: 5-hydroxytryptamine receptor 2A (HTR2A) small molecule agonists, cell-based qHTS assay (AID 1963587); note: nearly all actives have a fitted effect of over 30% in size
Summary of the method: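 HTR2A-CHO cells, plated 18 h at 37 C/5% CO2, dye-loaded 1 h at 37 C; compounds in DMSO added by pin tool (agonist mode). Intracellular calcium flux read as kinetic fluorescence on FDSS over 2 min at 1 s intervals.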

[18] = target: Muscarinic acetylcholine receptor M1 (Homo sapiens) (UniProt P11229); assay: Cholinergic receptor muscarinic 1 (CHRM1) small molecule antagonists, cell-based qHTS assay (AID 1963588); note: nearly all actives have a fitted effect of over 40% in size
Summary of the method: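 CHRM1-CHO calcium-flux assay, antagonist mode. Cells were seeded 18 h, dye-loaded 1 h at 37 C and given compound for 5 min at RT, then acetylcholine was added at 50nM. FDSS fluorescence was read 3 min; 15 concentrations, three runs.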

[19] = target: Muscarinic acetylcholine receptor M1 (Homo sapiens) (UniProt P11229); assay: Cholinergic receptor muscarinic 1 (CHRM1) small molecule agonists, cell-based qHTS assay (AID 1963589); note: nearly all actives have a fitted effect of over 35% in size
Summary of the method: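 CHO cells stably expressing human CHRM1, seeded 18 h at 37 C/5% CO2, dye-loaded 1 h at 37 C, then given compound in agonist mode; intracellular calcium fluorescence read kinetically at 1 s intervals. Fifteen concentrations, three independent runs.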

[20] = cAMP Responsive Elements (CRE) small molecule agonists, cell-based qHTS assay (AID 1963590)
Summary of the method: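 CRE-bla HEK 293T cells in DMEM with 10% dialyzed FBS, NEAA, pyruvate and 25 mM HEPES were plated 18 h at 37 C/5% CO2, then exposed to compounds in DMSO for 3 h before LiveBLAzer B/G FRET substrate addition.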
% is set by controls: 0 for no effect and ±100 for the full control effect.

Gonadotropin-releasing hormone receptor (Homo sapiens), sequence (P30968 whole entry, looked up): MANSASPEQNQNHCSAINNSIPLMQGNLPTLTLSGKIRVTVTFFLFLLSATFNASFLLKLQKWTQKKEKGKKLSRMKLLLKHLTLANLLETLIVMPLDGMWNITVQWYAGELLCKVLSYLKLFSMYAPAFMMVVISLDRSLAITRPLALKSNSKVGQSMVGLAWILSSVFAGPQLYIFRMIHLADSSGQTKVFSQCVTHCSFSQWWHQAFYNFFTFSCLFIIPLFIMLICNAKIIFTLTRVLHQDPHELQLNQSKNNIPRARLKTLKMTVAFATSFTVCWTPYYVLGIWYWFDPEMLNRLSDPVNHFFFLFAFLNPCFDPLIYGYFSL
5-hydroxytryptamine receptor 2A (Homo sapiens), sequence (P28223 whole entry, looked up): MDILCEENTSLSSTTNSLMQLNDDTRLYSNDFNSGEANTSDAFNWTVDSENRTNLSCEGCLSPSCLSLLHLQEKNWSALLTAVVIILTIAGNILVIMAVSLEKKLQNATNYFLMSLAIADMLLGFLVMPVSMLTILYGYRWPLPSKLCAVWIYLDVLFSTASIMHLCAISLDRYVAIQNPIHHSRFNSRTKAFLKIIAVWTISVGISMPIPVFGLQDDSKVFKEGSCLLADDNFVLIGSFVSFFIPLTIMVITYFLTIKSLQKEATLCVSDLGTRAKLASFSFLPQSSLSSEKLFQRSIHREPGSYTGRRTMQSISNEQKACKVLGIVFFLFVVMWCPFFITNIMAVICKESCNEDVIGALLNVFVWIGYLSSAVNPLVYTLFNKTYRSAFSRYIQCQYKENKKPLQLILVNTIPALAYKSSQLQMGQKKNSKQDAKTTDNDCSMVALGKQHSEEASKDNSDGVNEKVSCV
D(2) dopamine receptor (Homo sapiens), sequence (P14416 whole entry, looked up): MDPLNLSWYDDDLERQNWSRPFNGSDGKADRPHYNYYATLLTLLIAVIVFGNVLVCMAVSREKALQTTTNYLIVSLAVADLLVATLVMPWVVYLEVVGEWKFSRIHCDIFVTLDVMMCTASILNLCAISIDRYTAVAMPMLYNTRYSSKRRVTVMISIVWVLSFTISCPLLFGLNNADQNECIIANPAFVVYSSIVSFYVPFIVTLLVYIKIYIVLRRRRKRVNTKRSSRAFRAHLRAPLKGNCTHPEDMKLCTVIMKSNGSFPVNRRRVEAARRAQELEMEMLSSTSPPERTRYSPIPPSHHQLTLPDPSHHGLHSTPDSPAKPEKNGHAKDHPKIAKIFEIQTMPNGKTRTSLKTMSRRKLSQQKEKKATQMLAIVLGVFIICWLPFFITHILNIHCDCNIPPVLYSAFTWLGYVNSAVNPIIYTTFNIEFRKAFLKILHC
Muscarinic acetylcholine receptor M1 (Homo sapiens), sequence (P11229 whole entry, looked up): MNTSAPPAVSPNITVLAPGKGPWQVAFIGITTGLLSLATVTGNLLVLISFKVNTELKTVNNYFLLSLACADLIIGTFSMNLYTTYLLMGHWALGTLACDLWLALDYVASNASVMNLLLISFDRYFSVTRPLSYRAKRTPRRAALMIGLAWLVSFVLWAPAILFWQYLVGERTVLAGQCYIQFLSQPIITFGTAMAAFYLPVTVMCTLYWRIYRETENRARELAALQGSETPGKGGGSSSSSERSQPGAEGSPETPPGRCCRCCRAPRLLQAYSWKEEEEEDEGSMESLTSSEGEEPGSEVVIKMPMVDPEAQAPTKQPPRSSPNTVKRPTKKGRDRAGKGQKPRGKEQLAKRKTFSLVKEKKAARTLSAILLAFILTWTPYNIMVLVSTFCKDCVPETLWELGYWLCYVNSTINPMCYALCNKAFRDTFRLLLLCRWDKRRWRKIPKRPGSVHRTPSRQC
Beta-2 adrenergic receptor (Homo sapiens), sequence (P07550 whole entry, looked up): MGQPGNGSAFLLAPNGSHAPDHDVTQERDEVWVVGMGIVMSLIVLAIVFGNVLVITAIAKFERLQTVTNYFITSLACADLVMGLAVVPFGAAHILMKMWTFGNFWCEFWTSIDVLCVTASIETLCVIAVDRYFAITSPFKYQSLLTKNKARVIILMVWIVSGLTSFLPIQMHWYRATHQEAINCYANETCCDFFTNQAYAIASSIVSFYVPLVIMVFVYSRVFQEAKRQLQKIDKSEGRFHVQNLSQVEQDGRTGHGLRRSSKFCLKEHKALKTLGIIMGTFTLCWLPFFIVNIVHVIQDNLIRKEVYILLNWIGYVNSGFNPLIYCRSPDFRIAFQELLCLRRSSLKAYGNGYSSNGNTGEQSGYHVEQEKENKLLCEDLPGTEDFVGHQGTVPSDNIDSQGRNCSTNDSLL
KiSS-1 receptor (Homo sapiens), sequence (Q969F8 whole entry, looked up): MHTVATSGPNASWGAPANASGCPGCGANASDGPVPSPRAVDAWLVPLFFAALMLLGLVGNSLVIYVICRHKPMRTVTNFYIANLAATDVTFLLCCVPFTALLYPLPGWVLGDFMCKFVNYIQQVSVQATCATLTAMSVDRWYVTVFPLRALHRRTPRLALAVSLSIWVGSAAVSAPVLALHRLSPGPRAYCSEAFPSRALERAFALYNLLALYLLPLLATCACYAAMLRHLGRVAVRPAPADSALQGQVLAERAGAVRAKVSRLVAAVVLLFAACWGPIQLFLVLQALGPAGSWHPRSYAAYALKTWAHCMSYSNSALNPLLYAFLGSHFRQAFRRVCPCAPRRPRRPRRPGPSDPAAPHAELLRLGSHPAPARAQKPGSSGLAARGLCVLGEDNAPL

NCCCC[C@H](N[C@@H](CCc1ccccc1)C(=O)O)C(=O)N1CCC[C@H]1C(=O)O
inactive: Potency [1] | Potency [2] | Potency [3] | outcome [4] | outcome [5] | Potency [6] | Potency [7] | Potency [8] | Potency [9] | Potency [10] | Potency [11] | Potency [12] | Potency [13] | Potency [14] | Potency [15]

C/C(=N\O)c1ccc(OCC(=O)N2CCCCC2)cc1
active: Potency [2] 11.9 µM
inactive: Potency [1] | Potency [3] | outcome [4] | outcome [5] | Potency [6] | Potency [7] | Potency [8] | Potency [9] | Potency [10] | Potency [16] | Potency [17] | Potency [18] | Potency [19] | Potency [20] | Potency [12] | Potency [13] | Potency [14] | Potency [15]

BrC/C=C/CBr
inactive: activity change, negative = cytotoxicity [1] -3.14% [at 19 µM] | activity, positive = activation [2] -2.5% [at 19 µM] | activity change [3] 0.305% [at 11.8 µM, active compounds read high] | activation [4] -0.639% [at 15.8 µM] | activation [5] 0.681% [at 11.8 µM] | activation [6] -4.84% [at 13.5 µM] | activation [7] -1.81% [at 13.6 µM] | activity change, negative = cytotoxicity [8] -4.11% [at 13.5 µM] | activity change, negative = cytotoxicity [9] -2.57% [at 13.5 µM] | activity change, negative = cytotoxicity [10] -2.07% [at 13.5 µM] | activity, negative = inhibition [16] -12.9% [at 12.7 µM] | activation [17] -0.944% [at 15.9 µM] | activity, negative = inhibition [18] -3.79% [at 12.6 µM] | activation [19] 1.37% [at 15.8 µM] | activity change, negative = inhibition [11] -2.76% [at 18.9 µM] | activity change, negative = inhibition [12] -26% [at 19 µM] | Potency [13] | activation [14] -0.205% [at 19 µM] | activity change, negative = inhibition [15] 7.87% [at 18.9 µM]

CC(C)=CCC/C(C)=C/CC/C(C)=C/C(=O)OCC(=O)[C@@]1(O)CC[C@H]2[C@@H]3CCC4=CC(=O)C=C[C@]4(C)[C@H]3[C@@H](O)C[C@@]21C
inactive: Potency [2] | Potency [3] | outcome [4] | outcome [5] | Potency [6] | Potency [7] | Potency [8] | Potency [9] | Potency [10] | Potency [16] | Potency [17] | Potency [18] | Potency [19] | Potency [20] | Potency [11] | Potency [12] | Potency [14]
active: Potency [1] 6.68 µM

CCCCCCCC
inactive: Potency [1] | Potency [2] | Potency [3] | outcome [4] | outcome [5] | Potency [6] | Potency [7] | Potency [8] | Potency [9] | Potency [10] | Potency [16] | Potency [17] | Potency [18] | Potency [19] | Potency [20] | Potency [11] | Potency [14] | Potency [15]

Nc1ccc(Cl)c([N+](=O)[O-])c1
inactive: Potency [1] | Potency [3] | outcome [4] | outcome [5] | Potency [6] | Potency [7] | Potency [8] | Potency [9] | Potency [10] | Potency [16] | Potency [17] | Potency [18] | Potency [19] | Potency [11] | Potency [12] | Potency [13] | Potency [14] | Potency [15]
active: Potency [2] 54.5 µM

Cc1cccc(N(C)C(=S)Oc2ccc3c(c2)CCC3)c1
inactive: Potency [1] | Potency [2] | Potency [3] | outcome [4] | outcome [5] | Potency [6] | Potency [7] | Potency [8] | Potency [9] | Potency [10] | Potency [17] | Potency [18] | Potency [19] | Potency [11] | Potency [12] | Potency [13] | Potency [14]
active: Potency [16] 1.3 µM
